For 30 molecules, Potency and outcome results are on record in PubChem BioAssay (Tox21).

SMILES strings stand for the structures. Several values for one entry are separate records, joined by “and”; a condition that tells them apart may be missing. Equal entries are not always repeated. Results filed as inconclusive are left out. Some compounds were tested as several samples or in several runs, with calls that do not always agree. Activity calls are given as the source filed them. Unless noted, calls come from the whole dose curve; as a rule, active = well fitted curve in the direction sought with a large enough effect in the repeat runs; inconclusive = weak or mixed curves; inactive = no such curve, though single readings can be large; an effect the other way counts as inactive or inconclusive.

Assay [1] can be described thus: qHTS assay to identify small molecule antagonists of the androgen receptor (AR) signaling pathway using the MDA cell line in the presence of 0.5 nM R1881 - cell viability counter screen (AID 1259242). Note: nearly all actives have a fitted effect of over 45% in size. In a few lines:
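Viability of MDA-kb2 cells was multiplexed with the luciferase AR readout; after 16 hr with compounds and R1881 at 0.5 nM final, CellTiter-Fluor fluorescence was recorded.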
For orientation: In qHTS, concentration-response curves come from the screen itself.

Assay [2] has as its target Estrogen receptor (Homo sapiens) (UniProt P03372). As to the kind of experiment: qHTS assay to identify small molecule antagonists of the estrogen receptor alpha (ER-alpha) signaling pathway using the BG1 cell line in the presence of 0.1 nM 17-beta-estradiol (AID 1259244). Note: nearly all actives have a fitted effect of over 50% in size. In a few lines: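 Estradiol at 0.1 nM (final) stimulates the endogenous ER-alpha of VM7Luc4E2 cells carrying an ERE-driven luciferase; compounds are co-incubated 22 h at 37C and luciferase output quantified by luminescence.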

Assay [3] in a line: qHTS assay to identify small molecule HDAC inhibitors (AID 1259364).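 Note: wild-type HCT-116 cells with endogenous class I/II HDAC activity; top concentration of the series differs between compounds; nearly all actives have a fitted effect of over 45% in size.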 In a few lines:
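Read-out: luminescence of HDAC-Glo I/II reagent, 30 min RT, reflecting class I/II deacetylase activity in whole HCT-116 cells pre-exposed 2 h to DMSO-dissolved compounds.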

Assay [4] can be described thus: qHTS assay to identify small molecule agonists of the sonic hedgehog signaling (Shh) pathway - cell viability counter screen (AID 1259366). Note: nearly all actives have a fitted effect of over 50% in size. Note: potency is the fitted concentration of half-maximal effect. In a few lines: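 Compounds in DMSO were pin-transferred onto 3T3 Gli1-Luc cells that had settled 4hr; plates then stood 24hr at 37C and 5% CO2. One hour before the end, CellTiter-Fluor was added and fluorescence recorded.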
Assay [5] is described as follows: qHTS assay to identify small molecule antagonists of the sonic hedgehog signaling (Shh) pathway - cell viability counter screen (AID 1259367). Note: nearly all actives have a fitted effect of over 55% in size. Note: potency is the fitted concentration of half-maximal effect. In a few lines:
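Cells: 3T3 Gli1-Luc, 2,000/well, 4 hr pre-incubation. Compounds in DMSO, then conditioned medium. Incubation 24 hr, 37C, 5% CO2. CellTiter-Fluor at 23 hr, 1 hr, fluorescence.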

A short description of assay [6]: qHTS assay to identify small molecule agonists of the sonic hedgehog signaling (Shh) pathway (AID 1259368; calls by dose curve;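 note: NIH/3T3-derived 3T3Gli1-Luc cells carrying a stable Gli1-driven firefly luciferase reporter; series mostly up to about 92 µM; nearly all actives have a fitted effect of over 15% in size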). Summed up: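 A Gli1 transcriptional response element controlled firefly luciferase in 3T3Gli1-Luc cells. Compounds and a positive control were added 4 hr after plating, and cells were incubated a further 24 hr at 37 C before luminescence detection.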
Assay [7] can be described thus: qHTS assay to identify small molecule antagonists of the sonic hedgehog signaling (Shh) pathway (AID 1259369; calls by dose curve; note: nearly all actives have a fitted effect of over 45% in size; note: potency is the fitted concentration of half-maximal effect). In a few lines: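 For antagonist detection, the reporter line received test compounds together with conditioned medium, incubated 24hr at 37 C, 5% CO2, then luminescence was recorded following 30min room-temperature luciferase reagent incubation.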
Assay [8] is described as follows: qHTS assay to identify small molecule phospholipidosis (PLD) inducers (AID 1259344; active = well fitted curve in the direction sought with a large enough effect; an effect the other way counts as inactive or inconclusive). In a few lines: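 Phospholipidosis is scored by imaging LipidTOX-stained pits in HepG2 cells exposed to compound for 24 h at 37 C; pit counts and integrated intensities per well and per cell serve as outputs.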
A short description of assay [9]: qHTS assay to identify small molecule HDAC inhibitors - cell viability counter screen (AID 1259365). Note: series mostly up to about 92 µM; nearly all actives have a fitted effect of over 50% in size. Summed up: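 HCT-116 wild-type, overnight attachment; 2hr drug exposure, 37C; CellTiter-Glo luminescent ATP readout after 30min RT.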

Sequence of Estrogen receptor (Homo sapiens) (P03372 whole entry, looked up): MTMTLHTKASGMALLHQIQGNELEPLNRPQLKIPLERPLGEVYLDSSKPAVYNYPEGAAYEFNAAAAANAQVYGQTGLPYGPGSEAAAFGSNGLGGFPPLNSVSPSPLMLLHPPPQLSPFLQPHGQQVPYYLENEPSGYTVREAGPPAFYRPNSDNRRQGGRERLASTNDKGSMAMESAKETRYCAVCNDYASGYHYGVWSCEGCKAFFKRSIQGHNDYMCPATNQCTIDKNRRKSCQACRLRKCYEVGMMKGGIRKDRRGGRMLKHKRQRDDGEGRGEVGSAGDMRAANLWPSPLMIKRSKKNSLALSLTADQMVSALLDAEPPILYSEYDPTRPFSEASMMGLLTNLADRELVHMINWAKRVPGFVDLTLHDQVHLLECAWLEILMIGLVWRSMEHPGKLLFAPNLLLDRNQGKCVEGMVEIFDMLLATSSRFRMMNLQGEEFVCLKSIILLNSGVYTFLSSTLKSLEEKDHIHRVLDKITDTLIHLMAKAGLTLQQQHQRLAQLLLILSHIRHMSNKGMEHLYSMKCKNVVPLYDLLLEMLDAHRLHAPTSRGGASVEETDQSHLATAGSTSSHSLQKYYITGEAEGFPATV

As to `CCCCCCC(=O)O`, the Potency result in [1], in assay [2], in [3], in assay [4], in assay [5] and in [6] was “inactive” in each case. The Potency entry in assay [7] was “inactive”.
Consider `CCn1cc(C(=O)O)c(=O)c2cc3c(cc21)OCO3`, for which the Potency result in [1], in [3], in assay [9], in assay [4], in [5] and in assay [6] was “inactive” throughout. Moreover, in [7], the Potency result is “inactive”. In [8], the molecule was classed as inactive.
In the case of `COc1ccc(N)c(OC)c1`, the Potency result in assay [1], in [2], in [3], in assay [9], in assay [4] and in assay [6] was “inactive” each time. Further, the Potency in [7] is 9.31 µM (active).
With `C=CC(=O)NCOCCCC`, the Potency result in assay [1], in [2], in [3], in [9], in [4] and in assay [5] was “inactive” each time. Further, the Potency entry in assay [6] and in [7] was “inactive” in each case.
Turning to `Cc1ccccc1C=O`, the Potency result in assay [1], in assay [2], in assay [3], in assay [4], in assay [5] and in assay [6] was “inactive” each time. The Potency result in assay [7] was “inactive”.
Take `CN1CCCC1=O`: the Potency entry in [1], in assay [2], in assay [3], in assay [9], in assay [4] and in assay [5] was “inactive” each time. For the same molecule, the Potency entry in [6] and in assay [7] was “inactive” each time.
Turning to `O=c1n(CCCN2CCN(c3cccc(Cl)c3)CC2)nc2ccccn12`, the Potency entry in [1], in assay [3], in assay [9], in assay [4], in assay [5] and in assay [6] was “inactive” each time. The Potency entry in assay [7] is “inactive”. Also, the molecule was classed as inactive in [8].
As to `CC(CN1c2ccccc2Sc2ccccc21)N(C)C` (stereo not given), the Potency result in [1], in assay [3], in assay [9] and in assay [6] was “inactive” throughout. In addition, the molecule was called inactive in assay [8]. The Potency in [4] is 61.8 µM (active) and 30.6 µM (active) and inactive; in assay [5] it was 27.6 µM (active) and inactive; in [7], 12.3 µM (active) and 27.3 µM (active) and 13.3 µM (active).
Consider `OC1CCCCC1`, for which the Potency entry in assay [1], in [2], in [3], in assay [9], in [4] and in [5] was “inactive” each time. In addition, the Potency entry in assay [6] and in assay [7] was “inactive” each time.
For the molecule `CCCCCCCCO`, the Potency result in assay [1], in [2], in assay [3], in assay [4], in [5] and in assay [6] was “inactive” each time. Also, the Potency result in assay [7] is “inactive”.
Consider `Cc1cc(C)cc(O)c1`, for which the Potency result in assay [1], in [2], in [3], in assay [9] and in assay [6] was “inactive” each time. The Potency is 8.65 µM (active) and inactive in assay [4]; 2.44 µM (active) and inactive in [5]; 1.09 µM (active) in assay [7].
For `CCc1cccc(O)c1`, the Potency entry in [1], in assay [2], in assay [3], in assay [9], in assay [4] and in assay [5] was “inactive” each time. Also, the Potency entry in [6] and in [7] was “inactive” in each case.
Consider `Cc1cc(C)c(O)c(C)c1`, for which the Potency entry in assay [1], in assay [2], in assay [3], in assay [4], in assay [5] and in [6] was “inactive” each time. For the same molecule, the Potency result in assay [7] is “inactive”.
For `O=C(Cl)c1ccc(C(=O)Cl)cc1`, the Potency result in assay [1], in assay [2], in assay [3], in assay [9], in assay [4] and in assay [5] was “inactive” in each case. Besides, the Potency entry in [6] and in assay [7] was “inactive” each time.
In the case of `Cc1ccc([N+](=O)[O-])cc1N`, the Potency result in assay [1], in assay [2], in assay [3], in assay [9], in assay [4] and in assay [5] was “inactive” throughout. Moreover, the Potency result in [6] and in [7] was “inactive” in each case.
Turning to `CC(O)CNCC(C)O` (stereo not given), the Potency entry in assay [1], in [2], in [3], in [9], in [4] and in assay [5] was “inactive” each time. Besides, the Potency entry in assay [6] and in assay [7] was “inactive” throughout.
On to `COc1c(Cl)ccc(Cl)c1C(=O)O`, for which the Potency result in [1], in assay [2], in assay [3], in assay [9], in assay [4] and in assay [5] was “inactive” in each case. In addition, the Potency entry in [6] and in [7] was “inactive” throughout.
On to `COC(=O)CCCCC(=O)OC`, for which the Potency entry in assay [1], in assay [2], in [3], in assay [4], in assay [5] and in [6] was “inactive” in each case. For the same molecule, the Potency entry in [7] is “inactive”.
Turning to `Clc1cccc(Cl)c1NC1=NCCN1`, the Potency entry in assay [1], in [3], in [9], in assay [4], in assay [5] and in [6] was “inactive” throughout. Also, the Potency result in [7] was “inactive”. For the same molecule, in assay [8], the result was inactive.
In the case of `NC(=O)NC(N)=O`, the Potency entry in assay [1], in [2], in assay [3], in [4], in assay [5] and in [6] was “inactive” each time. Further, in [7], the Potency entry is “inactive”.
With `Cc1ccc(Cl)cc1`, the Potency entry in assay [1], in assay [2], in [3], in assay [4], in assay [5] and in [6] was “inactive” each time. The Potency result in assay [7] is “inactive”.
`O=C1CCCCCCCCCCC1`: the Potency result in assay [1], in assay [2], in assay [3], in assay [9], in [4] and in [5] was “inactive” in each case. The Potency result in assay [6] and in assay [7] was “inactive” each time.
In the case of `Oc1ccc(Cc2ccccc2O)cc1`, the Potency result in [1], in assay [2], in assay [3], in [9], in assay [4] and in [5] was “inactive” throughout. Besides, the Potency entry in assay [6] was “inactive”. In [7], the Potency was 43.3 µM (active).
With `Cc1ccc(C)c(S(=O)(=O)O)c1`, the Potency entry in assay [1], in assay [3], in assay [4], in assay [5], in assay [6] and in [7] was “inactive” each time.
Regarding `O=C(O)Cc1c[nH]c2ccccc12`, the Potency result in assay [1], in assay [3], in assay [4], in assay [5], in [6] and in assay [7] was “inactive” throughout.
Regarding `CC(=O)OCCC(C)C`, the Potency entry in assay [1], in assay [3], in [4], in assay [5], in assay [6] and in [7] was “inactive” in each case.
With `C[n+]1ccn(CCO)c1`, the Potency entry in assay [1], in assay [3], in assay [4], in [5], in assay [6] and in [7] was “inactive” each time.
Consider `C=C(CC(=O)O)C(=O)O`, for which the Potency result in assay [1], in [3], in assay [4], in assay [5], in assay [6] and in assay [7] was “inactive” each time.
As for `CCCOC(=O)NCCCN(C)C`, the Potency result in assay [1], in assay [3], in assay [9], in assay [4], in [5] and in assay [6] was “inactive” in each case. The Potency result in assay [7] is “inactive”.
Regarding `CN1Cc2c(N)cccc2C(c2ccccc2)C1` (stereo not given), the Potency result in assay [1], in [3], in assay [4], in assay [5], in assay [6] and in assay [7] was “inactive” each time. Besides, the result in [8] was inactive.
